Data as given in PubChem BioAssay (NCI).
Compounds without any hit were thinned out: in the full panel of roughly 83,000, 20% have a hit.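 Cells were grown in 96-well plates and exposed to the test compound at a single concentration for 48 hours; results are reported as percent growth, with values below 10 considered active.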 A number with no mark means an inactive call. Activity calls are given as the source filed them.

system: HL-60(TB) leukemia; experiment: NCI-60 one-dose screen, 48 h (100 = growth as untreated, 0 = no growth, -100 = all killed); conditions: 10 µM unless noted

SMILES	growth
OC(c1cc2cc(Br)ccc2c2cc(Br)ccc12)C1CCCCN1 (stereo not given)	-61.8% (active)
COc1cccc(-c2cn3c(ccc4ccccc43)n2)c1	6.28% (active)
COc1cc(C)cc2oc3oc(=O)c(C(=O)c4cc5cc(Br)ccc5o4)cc3c(=O)c12	103%
O=C1C(c2c[nH]c3ccccc23)=C(c2coc3cc(Br)ccc23)C(=O)N1O	103%
N#Cc1c(-c2ccc(C(F)(F)F)cc2)c(F)c(NCCC2CCC(O)C2)n2c1nc1ccccc12 (stereo not given)	25.1%
COc1ccc(CNc2ccc3nc(CCC4CCCCC4)[nH]c3c2)cc1	54.8%
Cc1ccc(Nc2nnc(-c3ccc(Cl)cc3)o2)c(C)c1	84.2%
Nc1nc(N)c2c(n1)NC(c1cccc(Nc3ccnc4cc(C(F)(F)F)ccc34)c1)CC(c1ccccc1)=N2 (stereo not given)	34.8%
COc1cc(/C=C2\C(=O)N(CC(O)COc3cc(O)c4c(=O)cc(-c5ccccc5)oc4c3)c3ccccc32)cc(OC)c1O (stereo not given)	80.5%
Cc1cc(Nc2ccc(C(=O)N3CCCC3)cc2)nc(NCCCNc2ccnc3cc(Cl)ccc23)n1	84.4%
CC(C)N1CCN(c2ccc(OC[C@H]3CO[C@](Cn4cncn4)(c4ccc(Cl)cc4Cl)O3)cc2)CC1	91.3%
O=C(c1ccc2ncc(-c3nc(NC4CC4)ncc3F)n2c1)N1CCOCC1	-30.3% (active)
N#CC1=C(N)Oc2c(c(N)nn2-c2ccccc2)C1c1ccc(Cl)cc1Cl (stereo not given)	96.5%
CO[C@H]1CC(O[C@@H]2/C(C)=C/C[C@@H]3C[C@@H](C[C@]4(C=C[C@H](C)[C@@H](C5CCCCC5)O4)O3)OC(=O)[C@@H]3C=C(C)[C@@H](O)[C@H]4OC/C(=C\C=C\[C@@H]2C)[C@]43O)O[C@@H](C)C1O[C@H]1C[C@H](OC)[C@@H](O)[C@H](C)O1 (stereo not given in full)	-50.5% (active)
C#C[C@]1(O)CC[C@H]2[C@@H]3CC=C4c5sc(Nc6cc(F)ccc6F)nc5CC[C@]4(C)[C@H]3CC[C@@]21C	-1.19% (active)
O=C(Nc1ccc(Cl)cc1)N1NC(c2ccc(Cl)cc2)C=C1c1ccccc1 (stereo not given)	80.3%
CC[C@H](C)[C@H](NC(=O)[C@@H](N)CCC(N)=O)C(=O)N[C@@H](Cc1ccc(O)cc1)C(=O)N[C@@H](CCCCN)C(=O)N[C@@H](CCCCN)C(=O)N[C@@H](Cc1ccc(O)cc1)C(=O)N[C@@H](CCCNC(=N)N)C(=O)N[C@H](C(=O)N[C@@H](Cc1c[nH]c2ccccc12)C(=O)N[C@@H](Cc1ccc(O)cc1)C(=O)N[C@@H](CCCNC(=N)N)C(=O)N[C@@H](CCCCN)C(=O)N[C@@H](C)C(=O)N[C@@H](Cc1c[nH]c2ccccc12)C(=O)N[C@@H](CCCCN)C(=O)N[C@H](C(=O)N[C@@H](CC(C)C)C(=O)NCC(=O)N[C@@H](CCCCN)C(=O)N[C@H](C(N)=O)C(C)C)C(C)C)[C@@H](C)O	13.9%
Cc1c(CC(=S)N2CCOCC2)nnn1-c1cccc(C(F)(F)F)c1	100%
COc1ccc(C(=O)C(C#N)c2cc(OC)c(OC)c(OC)c2)cc1 (stereo not given)	96%
O/N=C1\c2ccccc2-c2ccc(F)cc21	92.3%
O=C1Nc2ccc(Br)cc2C12Oc1ccccc1C1CC(c3ccc(F)cc3)=NN12 (stereo not given)	92.9%
COc1cc(C(=O)/C=C/c2c(-c3ccc(F)cc3)nc3sccn23)cc(OC)c1OC	32%
COc1cc2c(cc1OCCCN1CCN(CCCn3c4ccccc4c4ccccc43)CC1)N=C[C@@H]1CCCN1C2=O	-44.8% (active)
CC(=O)c1ccc(NS(=O)(=O)c2ccc([N+](=O)[O-])cc2)cc1	90.3%
CCCCCCCCn1ccc2cc(NC(=O)Cn3cc(CN4CCCCCC4)nn3)ccc21	-43.1% (active)
